Bioassay records (PubChem BioAssay)
This is one part of a sample in which hits are shown more often than they occur.
ID4 binder = binders of human ID4 protein; hit rate 1.2% among 31,000; calls only; AID 624137; small molecule microarray, Flag-ID4 binding, fluorescence F/B; call rule not given here;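 further: a binder raises fluorescence above local background on the spot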
Target sequence (P47928 whole entry, looked up): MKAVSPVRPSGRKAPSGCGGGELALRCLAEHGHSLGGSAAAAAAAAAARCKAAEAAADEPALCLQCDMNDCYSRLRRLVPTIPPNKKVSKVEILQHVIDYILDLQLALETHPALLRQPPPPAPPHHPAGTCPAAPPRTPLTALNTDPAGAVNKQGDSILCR
STK33 inh = blocks human STK33 kinase activity. hit rate 0.44% among 27,000. Q9BYT3. ADP-Glo luminescence, MBP substrate. inhibition, % at 12.5 µM. AID 2322; in the data active means inhibition above about 20%
Large screens that a line does not name were inactive.

Cc1c(C(=O)c2cccc3ccccc23)c2cccc3c2n1[C@@H](CN1CCOCC1)CO3	ID4 binder active (no result: STK33 inh)
CC(=O)O[C@H]1CC[C@]2(C=O)[C@H]3CC[C@]4(C)[C@@H](C5=CC(=O)OC5)CC[C@]4(O)[C@@H]3CC[C@]2(O)C1	none
CC(C)=CCCN1CCC(NC(=O)[C@](O)(c2ccccc2)C2CCCC2)CC1	none (no result: STK33 inh)
